The values that follow come from the OligoGym collection.
Note: reference of the scale not given here.

The first test has as its target CCDC102B. Nature of the test: pooled miR-30 sensor sort-seq; sequence = guide strand. To be noted: shRNA.
Sequence TTTGTTAATACAACCTGCCATC returned a sensor-assay potency score (higher = more potent) of -1.01.

With TTGCATTTCATCATTATGTTGA, the sensor-assay potency score (higher = more potent) is 0.234.

TTGATGATTGTTGCATCTGGAA: the sensor-assay potency score (higher = more potent) is -0.905.

ATCAACACCATCTAGATTGGGC displayed a sensor-assay potency score (higher = more potent) of 0.0383. The sequence TTTGTGACATCTTGAAATCAGG displayed a sensor-assay potency score (higher = more potent) of -1.26. The same measure, in the same setting: in the case of TTCACCTGGATCTTCAGCCTTC it was 0.0425; in that of TTATTCTGAGTTGTCTTCCTTC, 0.72; in that of TAATCTATTTTTCTTATCCAAA, -1.3. TTAACTCACAAATCACTCTGTC returned a sensor-assay potency score (higher = more potent) of 0.63.

TTCAGCTCGAACTTTACTCCAT displayed a sensor-assay potency score (higher = more potent) of 0.199. The same measure, in the same setting: the figure for TAACATTAGCTTCTAATGCCTC is -0.718.

The target in another test is CCDC105. The test is described as above. As to conditions: shRNA.
TTTTTCCATATCTCTCTCCATT had a sensor-assay potency score (higher = more potent) of -1.2. On the same count and under the same terms, in the case of TTTGCCATTTCTACCAAGGTGT it was -0.502; in that of TTGAGTAGGACCTCTGATTTTT, -1.1; in that of TTGCGCACTTCGCTGAGCCTGT, -0.764. On the same count and under the same terms, the figure for TTCAGCTCCAAGGTCTCGCTCG is -0.194; for TTAATCTTTCCTTCAGCTCCAA it is 0.0783; for TTCGCTGAGCCTGTGGTCGGTG it is -0.476. The same measure, in the same setting: in the case of TAATCTTTCCTTCAGCTCCAAG it was -0.875; in that of TATCTGCAGCTGTTGCTCCCGG, -0.913. The sequence TATATTTCGTACACCGGAGGAT showed a sensor-assay potency score (higher = more potent) of 0.16. On to TTGGACTCGACCAACAACCGCT, for which the sensor-assay potency score (higher = more potent) was -0.0723.

With TTTTCTGACCCTGTGTGCGTGG, the sensor-assay potency score (higher = more potent) was -0.545.

In a further test the target is CCDC111. The test is described as above. To be noted: shRNA.
For TAAAAGCTTGAGCTTGTCGATG, the sensor-assay potency score (higher = more potent) was -0.777. TTTGATGATTTATATAGCCGAA: the sensor-assay potency score (higher = more potent) is -0.728. Still for that read-out and setting: in the case of TTTTATTGAAAGAAAATCCTTG it was 0.279; in that of TATAGTAAAACCAAAATTCAGC, -0.935.

In the case of TTGTAAACTCTTCTTCCTCTTT, the sensor-assay potency score (higher = more potent) was -0.271. For TATTTCTTGTATAAACTCCGAG, the sensor-assay potency score (higher = more potent) is -0.0493. Same read-out and setting: in the case of TTGTCGATGAAATAGTCTCCAG it was -1.27.

The sequence TAAACCAGTAATTCTTCTGGGA returned a sensor-assay potency score (higher = more potent) of 0.0581.

The target in the next test is CCDC124. Described as above. As to conditions: shRNA.
TTCTGCTTCTTGGCATCAGCGG: the sensor-assay potency score (higher = more potent) is -0.999.

TGACGTGTTTGTCGTCGTCCTT: the sensor-assay potency score (higher = more potent) is -0.925.

Consider TTGTTTGAGCCGCGGCAGCTGG, for which the sensor-assay potency score (higher = more potent) is -1.54.

TTCTCTTGTTTGAGCCGCGGCA yielded a sensor-assay potency score (higher = more potent) of -0.945. In turn, TGAGCTTGGAGTCCTCCTCCTC yielded a sensor-assay potency score (higher = more potent) of -1.05. The same measure, in the same setting: the figure for TAGGCGCTGCGTCTCCTTCTTA is -1.03; for TTGAGCAGCTGTTTCAGCTGCG it is 0.469; for TTGAGCTTGGAGTCCTCCTCCT it is -0.0303.

Regarding TTTCAGCTGCGACAGCCGCATG, the sensor-assay potency score (higher = more potent) is -1.52.
